Experimental data taken from PubChem BioAssay (NCI).
The panel holds about 83,000 compounds, 20% with a hit somewhere; the sample as a whole holds those more often.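 Activity criterion: percent growth below 10, measured after cells in 96-well plates were exposed to a single compound concentration for 48 hours.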 Unmarked numbers belong to inactive results. Activity calls are given as the source filed them.

Columns and labels:
Experiment in all cases: NCI-60 one-dose screen, 48 h (100 = growth as untreated, 0 = no growth, -100 = all killed)
Settings in all cases: 10 µM unless noted
NCI-H23 lung = tested on: NCI-H23 lung
NCI-H226 lung = tested on: NCI-H226 lung
NCI-H322M lung = tested on: NCI-H322M lung
HOP-62 NSCLC = tested on: HOP-62 NSCLC
NCI-H460 lung = tested on: NCI-H460 lung
HOP-92 NSCLC = tested on: HOP-92 NSCLC
NCI-H522 lung = tested on: NCI-H522 lung
A549/ATCC NSCLC = tested on: A549/ATCC NSCLC
786-0 renal = tested on: 786-0 renal
COLO 205 colon = tested on: COLO 205 colon

SMILES	growth (NCI-H23 lung)	growth (NCI-H226 lung)	growth (NCI-H322M lung)	growth (HOP-62 NSCLC)	growth (NCI-H460 lung)	growth (HOP-92 NSCLC)	growth (NCI-H522 lung)	growth (A549/ATCC NSCLC)	growth (786-0 renal)	growth (COLO 205 colon)
Cc1cc(C)nc(NC(N)=NCCc2ccccc2)n1	50.4%	52.6%	52.1%	52.4%	23.9%	39.2%	29.9%	33.1%	50.1%	40.1%
COc1ccc2c(c1)c1nc3cc(C)c(C)cc3nc1n2CCN(C)C	1.6% (active)	7.41% (active)	3.67% (active)	20.3%	-22% (active)	41%	6.94% (active)	-75% (active)	-60.8% (active)	-23.8% (active)
CC(=O)O[C@H]1CC[C@@]2(C)C(=CC[C@@H]3[C@@H]2CC[C@]2(C)C(=O)N(O)C(=O)C[C@@H]32)C1	68%	107%	91.9%	68.5%	60.8%	93%	75.5%	86.9%	81.1%	112%
CN1CCN(c2nc(-c3cccc4ccccc34)nc3sc4c(c23)CCCCCC4)CC1	92.2%	74.4%	104%	75.4%	91.4%	-0.421% (active)	88.7%	95.5%	87.7%	91.7%
C[C@@H]1CCCCCCCCC[C@H](O)C(=O)C[C@@H](SC[C@@H](O)C(=O)O)C(=O)O1	96.5%	102%	116%	97.5%	108%	90.8%	66.4%	85.8%	85.7%	117%
C=C(C)[C@@H]1CC[C@]2(C=O)CC[C@]3(C)[C@H](CC[C@@H]4[C@@]5(C)C/C(=C/c6cccnc6)C(=O)C(C)(C)[C@@H]5CC[C@]43C)[C@@H]12	75.6%	91.3%	100%	119%	85.7%	83.9%	72%	57.1%	101%	95.5%
C=C1C(=O)O[C@H]2[C@H]1CC/C(COC(=O)NCc1cc3ccccc3[nH]1)=C\CC[C@@]1(C)O[C@@H]21	35.8%	64.5%	88.3%	58.3%	55.3%	-14.3% (active)	-84.4% (active)	77.4%	-84.5% (active)	-52.2% (active)
Cc1cc(N(CCCNc2ccnc3cc(Cl)ccc23)Cc2ccco2)nc(N2CCN(C)CC2)n1	66%	88.3%	64.2%	48.2%	28.4%	79.9%	82.1%	45%	59%	-21.2% (active)
[B-][N+](CC)(CC)c1ccccc1	105%	106%	96.9%	101%	110%	81.9%	96.5%	102%	105%	102%
O=C1CCN2C(=O)Nc3ccccc3C2C1 (stereo not given)	101%	104%	95.8%	109%	100%	96.7%	100%	101%	99.3%	107%
Cc1csc(-c2ccc3c(c2)COC3(CCCN(C)C)c2ccc(F)cc2)c1 (stereo not given)	88.9%	95.8%	77%	-64.4% (active)	-45.7% (active)	34.3%	-38.8% (active)	31.3%	61.8%	-69.1% (active)
COc1cc2c(cc1-c1c(C)noc1C)ncc1nc(C3CC3)n([C@H](C)COC(F)F)c12	65.4%	58.1%	47.8%	43.4%	60.7%	37%	27.4%	36.1%	51.6%	25.1%
